Drawing on PubChem BioAssay AID583 (Sanford-Burnham Center for Chemical Genomics, 2007), this text covers displacement for 61 molecules.

“And” between values parts separate entries of the source, which are not always exact repeats. Equal values may be shown once. About 80 (0.06%) of roughly 140,000 compounds were called active. The sample as a whole holds a higher share of actives than the screen did. Unmarked numbers belong to inactive results. Rule as the data show it: active = displacement above about 50%; inactive = the rest.

Chain of Heat shock 70 kDa protein 1A (Homo sapiens) (P0DMV8 whole entry, looked up): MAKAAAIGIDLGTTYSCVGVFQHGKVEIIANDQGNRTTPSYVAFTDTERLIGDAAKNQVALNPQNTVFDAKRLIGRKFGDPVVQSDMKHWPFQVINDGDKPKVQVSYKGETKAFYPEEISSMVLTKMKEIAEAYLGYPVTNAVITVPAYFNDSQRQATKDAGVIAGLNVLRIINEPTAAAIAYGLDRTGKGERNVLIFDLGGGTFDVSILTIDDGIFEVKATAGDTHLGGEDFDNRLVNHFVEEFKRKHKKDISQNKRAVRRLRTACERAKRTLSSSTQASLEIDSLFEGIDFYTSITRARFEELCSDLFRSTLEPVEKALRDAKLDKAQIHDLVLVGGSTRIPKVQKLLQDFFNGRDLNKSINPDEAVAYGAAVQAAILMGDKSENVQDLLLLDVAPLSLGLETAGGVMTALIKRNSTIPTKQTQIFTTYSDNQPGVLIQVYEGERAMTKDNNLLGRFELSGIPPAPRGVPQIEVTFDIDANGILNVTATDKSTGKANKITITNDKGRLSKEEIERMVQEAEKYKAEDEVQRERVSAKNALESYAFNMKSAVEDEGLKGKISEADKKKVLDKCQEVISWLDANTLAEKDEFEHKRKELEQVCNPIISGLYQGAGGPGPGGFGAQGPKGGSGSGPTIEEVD

The experiment has as its target Heat shock 70 kDa protein 1A (Homo sapiens) (UniProt P0DMV8). In words: small molecules displacing fluorescent ligand from Hsp70 – biochemical, fluorescence polarization, primary screen (AID 583).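 Also: plate controls were vehicle for no effect and reference ligand for full effect.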 The note with it: Hsp70 fluorescence polarization probe displacement, mP; at 20 µM; active compounds read high. Background: Polarisation of emitted light reports the rotation of a fluorescent probe.
Regarding `CC1=NN(c2cccc(C(=O)O)c2)C(=O)/C1=C\c1ccco1`, the displacement is 6.9%.
The same measure for `O=C1NC(=S)S/C1=C/c1cc(Br)ccc1OCc1ccccc1Cl`: 4.3%.
In the case of `NC1=NC(=O)/C(=C/c2ccc(-c3cc([N+](=O)[O-])ccc3Cl)o2)S1` it was 75.9% (active).
In the case of `CCOc1ccc(N2C(=O)/C(=C/c3ccc(OCc4cccc(C(=O)O)c4)cc3)C(=O)NC2=S)cc1` it was 5.7%; in that of `Nc1ccc(S(=O)(=O)O)c2cccc(S(=O)(=O)O)c12`, 6.4%.
Take `NC(=O)c1c(NC(=O)CCN2C(=O)c3ccccc3C2=O)sc2c1CCC2`: the displacement was -3.3%.
In the case of `Oc1[nH]c2ccccc2c1N=Nc1nc(-c2ccccc2)c2cc(Br)ccc2n1` it was -0.1%; in that of `Cc1cc(N2C(=O)NC(=O)/C(=C\c3ccco3)C2=O)ccc1Br`, 40.3%; in that of `Cc1ccc(C)n1-c1cc(C(=O)O)ccc1O`, 27%.
Consider `COc1ccc(C2Nc3ccccc3NC3=C2C(=O)CC(c2ccc(Cl)cc2)C3)cc1` (stereo unspecified), for which the displacement is -0.1%.
With `CC1CCCCN1CCNC(=O)CC1Oc2ccccc2NC1=O` (stereo unspecified), the displacement is 9.4%.
In the case of `O=C1N=C(N=Nc2c(O)[nH]c3ccccc23)S/C1=C/c1ccc(Br)cc1` it was 82.1% (active).
In the case of `C=CCn1c2ccccc2c2nnc(SCC(=O)Nc3sc4c(c3C#N)CCCC4)nc21` it was -2%; in that of `C=CCN1C(=O)/C(=C\c2ccc(-c3ccc([N+](=O)[O-])cc3)o2)C(=O)NC1=S`, 2.8%.
The same measure for `COc1cc(/C=C2/SC(=S)NC2=O)cc(Cl)c1OCc1cccc2ccccc12`: 99.9% (active); for `COc1ccc(OC)c(NC2=NC3(CCCCC3)N=C(N)N2)c1`: -6.7% and 3.4%.
Regarding `O=c1oc2c(O)c(O)ccc2c2c1CCC2`, the displacement was 1.2%.
Turning to `Cc1ccc(C)n1-c1ccc(SCC(=O)O)cc1`, the displacement is 100% (active).
Turning to `N#CCOc1ccccc1/C=N/c1sc2c(c1C#N)CCCC2`, the displacement is -0.5%.
The same measure for `CCOc1cc(/C=C2/SC(=S)NC2=O)cc(Cl)c1OCc1ccc(Cl)cc1Cl`: 4.9%.
In the case of `Cc1cc(N)ccc1-n1c(C)ccc1C` it was -2.7%; in that of `O=C1C(=O)N(CC2CCCO2)C(c2cccc([N+](=O)[O-])c2)/C1=C(/O)c1ccccc1` (stereo unspecified), -4.4%; in that of `COc1ccc(CNC(=O)c2c(Cl)cccc2Cl)cc1`, 5.5%.
In the case of `CCOC(=O)c1sc2ncc([N+](=O)[O-])c(NC)c2c1N` it was -5.6%.
As to `O=C(NCc1ccc2c(c1)OCO2)C1COc2ccccc2O1` (stereo unspecified), the displacement is 3.3%.
In the case of `Cc1ccc(C)n1-c1ccc(Cl)c(C(=O)O)c1` it was 83.5% (active); in that of `CCOc1ccc(N(CC(=O)NC2CCCCC2)S(=O)(=O)c2ccc(Cl)cc2)cc1`, 2.4%.
The same measure for `N/C(=N\OC(=O)c1cccc(Br)c1)c1cccnc1`: 1.1%; for `CCOc1ccc(N2C(=O)NC(=O)/C(=C\c3ccc(I)o3)C2=O)cc1`: 0.7%; for `Cc1ccc([N+](=O)[O-])cc1-c1ccc(/C=C(\C#N)C(=O)NCc2ccco2)o1`: 75.7% (active).
For the molecule `COc1ccc(OC)c(NC2=NC3(CCCC3)N=C(N)N2)c1`, the displacement was 0.2% and -1.2%.
The same measure for `CC(=O)OC(/C(O)=C(\C#N)c1nc2ccccc2[nH]1)c1ccccc1` (stereo unspecified): -1.2%; for `COc1ccc(CCNC(=O)CSc2nc3ccccc3o2)cc1OC`: 0.2%.
Take `CC(=O)NS(=O)(=O)c1ccc(NC(=O)c2ccc([N+](=O)[O-])c(C)c2)cc1`: the displacement was 61.3% (active).
In the case of `O=C1NC(=S)N/C1=C\c1ccc(-c2cccc([N+](=O)[O-])c2)o1` it was 0.3%; in that of `O=c1ccc(Oc2nc(N3CCOCC3)nc(N3CCOCC3)n2)nn1-c1ccccc1`, 6.5%; in that of `O=[N+]([O-])c1cc(NS(=O)(=O)Cc2ccccc2)ccc1F`, 3.6%.
The same measure for `Cc1ccc(C)c(S(=O)(=O)Nc2ccc3sc(C)nc3c2)c1`: -3.2%; for `C=CCN1C(=O)/C(=C/c2cccc(OCc3ccccc3Cl)c2)SC1=S`: 0.3%; for `CC(=O)Nc1ccccc1NC(=O)COc1ccc(Cl)cc1C`: -3.3%.
The same measure for `COc1cc(NC(=O)c2ccc3c(c2)OCCO3)ccc1NC(=O)c1ccco1`: -0.4%; for `CCCCOc1ccc(N2C(=O)C3CC(C)=C(C)CC3C2=O)cc1` (stereo unspecified): 0.2%; for `CN(C)c1ccc(/C=C2/SC(N=Nc3c(O)[nH]c4ccccc34)=NC2=O)cc1`: 17.1%.
Turning to `Cc1c(O)ccc2c1oc(=O)c1ccccc12`, the displacement was 2.3%.
In the case of `CCn1cc(Br)c(C(=O)Nc2ccc(OC)cc2)n1` it was 8.2%; in that of `CCN(CC)C(=O)CSc1nnc(CCN)o1`, -0.4%; in that of `O=C(O)C1Nc2c(C(=O)N3CCOCC3)cccc2C2C=CCC12` (stereo unspecified), 17.9%.
The same measure for `Cc1ccc(C)n1-c1ccc(Cl)cc1C(=O)O`: 104% (active); for `O=C(c1ccc(N2CCN(C(=O)c3ccccc3F)CC2)cc1)c1cccc(F)c1`: -2.9%.
Consider `CC(Oc1ccc2c3c(c(=O)oc2c1)CCCC3)C(=O)c1ccccc1` (stereo unspecified), for which the displacement was 2.3%.
In the case of `Cc1cc(NC(=O)c2ccc(-c3cccc(Cl)c3)o2)ccc1NC(=O)c1ccco1` it was -0.3%; in that of `O=C(Cn1c(=O)n(CC2CCCO2)c(=O)c2ccccc21)N1CCN(c2ccccc2)CC1` (stereo unspecified), 4.1%.
The same measure for `Cc1ccc(C)n1-c1ccc(C(=O)O)c(O)c1`: 98.5% (active); for `CC1=C(C(=O)Nc2ccccn2)C(c2cccnc2)n2nnnc2N1` (stereo unspecified): 1.5%; for `O=C(O)c1ccc(CN2CCOCC2)cc1`: 0%.
Turning to `O=C1c2oc3ccc(F)cc3c(=O)c2C(c2ccccc2)N1CC1CCCO1` (stereo unspecified), the displacement was -3.1%.
In the case of `Cc1ccc(C(=O)O/N=C(\N)c2ccccn2)cc1` it was 0.2%.
In the case of `CCOC(=O)c1[nH]cnc1C(=O)Nc1ccccc1` it was 0%; in that of `O=C1/C(=C\c2ccc(-c3ccc([N+](=O)[O-])cc3)o2)SC(=S)N1c1ccc(O)cc1`, 1.6%.
The same measure for `COc1cccc(-c2nc3ccccc3c(=O)o2)c1`: -0.1%; for `Cc1c(Cl)ccc2c1NC(C(=O)O)C1CC=CC21` (stereo unspecified): 95.7% (active).
